# Source: PubChem BioAssay (NCATS)
# Inconclusive results are not listed. Entries that show only a call come without a potency. Calls of active or inactive are those of the source. Calls come from the whole dose curve; as a rule, active = well fitted cell-killing curve with a large enough effect; inconclusive = small, poorly fitted or top-dose-only effect; inactive = flat fitted curve, though single readings scatter.
# Assay: qHTS of pediatric cancer cell lines to identify multiple opportunities for drug repurposing: Primary screen for U-2 OS cells (AID 1347096); note: nearly all actives have a fitted effect of over 50% in size
# Settings: U-2 OS viability, CellTiter-Glo luminescence, 48 h; series mostly up to 46 µM
# Text: Drug repurposing or repositioning has been offered as a strategy for drug development in oncology programs. This approach has special potential for childhood cancers and other rare or orphan diseases, where the expected return on new drug development has been a disincentive to pharmaceuticals.
# In this project we exploit the poly-pharmacology of drugs to discover new indications via phenotypic screening of a panel of 19 well-characterized cell lines derived from solid tumors seen in children and adolescents. The goal is to identify approved drugs with previously unrecognized anticancer properties that has the potential to reveal new mechanisms and biological processes involved in carcinogenesis or drug resistance. We employed a titration-based paradigm (quantitative high-throughput screening or qHTS), where all compounds were tested at multiple concentrations for their effect on cell viability. Concentration-response curves (CRCs) were derived directly from the primary screen, and both potency and efficacy values were used to identify compounds with robust bioactivity profiles. We screened the NIH Chemical Genomics Center (NCGC) Pharmaceutical Collection (NPC) and Mechanism Interrogation Plate (MIPE) small molecule collections of approved and investigational compounds against these cell lines; and measured metabolically active cells after 48 hours of compound treatment as a proxy for cell viability.
# Assay Submitter: Nathalia J. Martinez, National Center for Advancing Translational Sciences, National Institutes of Health, Rockville, MD, USA; email: natalia.martinez@nih.gov
# [1] Shen, M et al. Quantitative high-throughput phenotypic screening of pediatric cancer cell lines identifies multiple opportunities for drug repurposing. Oncotarget 2017 Dec 19;9(4):4758-4772. PMID 29435139.
# The cells were obtained from University of North Carolina (UNC), Pediatric Preclinical Testing Program (PPT), and Coriell Institute (CI).
# qHTS cell viability assay:
# Cells were assayed in growth media at a density of 500-1,000 cells/well. Five microliters of cells were dispensed into 1,536-well, white, solid-bottom, TC-treated plates (Greiner Bio One) using a multidrop dispenser and incubated at 37 degrees C, 5% CO2, under a humidified atmosphere for 5 hours. Twenty-three nanoliters of compounds and controls (neutral control DMSO or positive control bortezomib at final concentration of 2.3 µM) were subsequently transferred by Kalypsys pintool. For primary screens, the MIPE collection was tested at 11-point dilutions (final concentrations range from 0.78 nM to 46 µM) and the NPC collection at 8-point dilutions (final concentrations range from 0.59 nM to 46 µM). Compounds tested in follow-up screens were assayed at 11-point dilutions. Cells were incubated for 48 hours, followed by addition of 3 µL of CellTiter-Glo (Promega). After a 15 min incubation at room temperature, samples were analyzed for luminescence intensity using a ViewLux High-throughput CCD imager equipped with clear filters.
# Potency is the fitted concentration of half-maximal effect.
row,SMILES,Potency
1,Nc1ccc([As](=O)(O)O)cc1,inactive
2,Clc1cccc(SC2CCNCC2)n1,inactive
3,CN1C(=O)COc2c(C(=O)NC3CN4CCC3CC4)cc(Cl)cc21 (stereo not given),inactive
4,COc1cc(OC)c(OC)cc1C=O,inactive
5,COc1ccc2c3c1O[C@H]1[C@H](O)CC[C@H]4[C@@H](C2)N(C)CC[C@@]341,inactive
6,C[C@](O)(CS(=O)(=O)c1ccc(F)cc1)C(=O)Nc1ccc(C#N)c(C(F)(F)F)c1,14.8 µM (active)
7,CN1CC[C@]23c4c5ccc(O)c4O[C@H]2[C@@H](O)CC[C@H]3[C@H]1C5,inactive
8,C[C@]12CC[C@H]3[C@@H](CCC4=CC(=O)CC[C@@H]43)[C@@H]1CC[C@@H]2OC(=O)CCc1ccco1,inactive
9,COc1cccc([C@@]2(O)CCCC[C@@H]2CN(C)C)c1,inactive
10,C#CC(O)(C=CCl)CC (stereo not given),inactive
11,COP(=S)(OC)SCN1C(=O)c2ccccc2C1=O,inactive
12,CC(C)C[C@H](CN)CC(=O)O,inactive
13,COP(=S)(OC)Oc1ccc(S(=O)(=O)N(C)C)cc1,inactive
14,O=[N+]([O-])O[C@H]1CO[C@H]2[C@@H]1OC[C@H]2O[N+](=O)[O-],inactive
15,CCCN(CCC)C(=O)Cc1c(-c2ccc(Cl)cc2)nc2ccc(Cl)cn12,inactive
16,CC(C)N(CCC(C(N)=O)(c1ccccc1)c1ccccn1)C(C)C (stereo not given),inactive
17,C[C@@H]1CC2=CC(=O)CC[C@@H]2[C@H]2CC[C@@]3(C)[C@@H](CC[C@]3(C)O)[C@@H]21,inactive
18,COC(=O)[C@@H](N)CCCN/C(N)=N/[N+](=O)[O-],inactive
19,O=C1c2ccccc2C(=O)C1C(=O)C(c1ccccc1)c1ccccc1,inactive
20,NC(=O)c1cc([N+](=O)[O-])cc([N+](=O)[O-])c1,inactive

row,SMILES,Potency
1,NC(=O)CS(=O)C(c1ccccc1)c1ccccc1 (stereo not given),inactive
2,Nc1ccccc1,inactive
3,CCC1(c2ccccc2)C(=O)N(COC)C(=O)N(COC)C1=O,inactive
4,C[C@]12CCC(=O)C=C1CC[C@@H]1[C@@H]2CC[C@@]2(C)[C@H]1CC[C@]2(C)O,inactive
5,COc1cc(CCN)cc(OC)c1OC,inactive
6,NNc1ccccc1,inactive
7,Nc1nc(N)nc(NC2CC2)n1,inactive
8,O=C(O)CCCc1ccc(N(CCCl)CCCl)cc1,inactive
9,CC(Cc1ccccc1)NCCn1cnc2c1c(=O)n(C)c(=O)n2C (stereo not given),inactive
10,O=C(N/N=C/c1ccc([N+](=O)[O-])o1)c1cc([N+](=O)[O-])cc([N+](=O)[O-])c1O,inactive
11,CC(C)(C)NCC(O)c1ccccc1Cl (stereo not given),inactive
12,O=C1CN=C(c2ccccc2)c2cc([N+](=O)[O-])ccc2N1,inactive
13,C=CCC1([C@H](C)CCC)C(=O)NC(=O)NC1=O,inactive
14,CCCCCCC(=O)CCCCCC/C=C/C[C@@H](O)[C@H](O)[C@@](N)(CO)C(=O)O,inactive
15,CCCOC(=O)c1cncn1C(C)c1ccccc1 (stereo not given),inactive
16,C[C@]12CC[C@H]3[C@@H](CCC4=CC(=O)CC[C@@H]43)[C@@H]1CC[C@@H]2OC(=O)CCC1CCCCC1,inactive
17,C[N+]1(CCF)[C@@H]2CC[C@H]1CC(OC(=O)C(O)(c1ccccc1)c1ccccc1)C2 (stereo not given in full),inactive
18,CC(=O)C1CCOC1=O (stereo not given),inactive
19,c1ccc(N2CCNCC2)cc1,inactive
20,C#C[C@]1(O)CC[C@H]2[C@@H]3CCC4=CC(=O)CC[C@]4(C)[C@H]3CC[C@@]21C,inactive
